Test [1] is described as follows: AP1 Signaling Pathway (AID 357; active = well fitted curve in either direction with a large enough effect, not every such curve was filed as active; note: % is set by controls: 0 for no effect and ±100 for the full control effect). Conditions: ME-180 AP-1-bla reporter, EGF-induced, beta-lactamase ratio, 5 h. In short, it runs like this:
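AP-1-bla ME-180 cells with beta-lactamase reporter under AP-1 response element, stimulated with EC50 EGF; compounds titrated, 5 hours at 37 degrees Celsius. CCF4 read at 460/530 nm ratio; positive and negative modulators judged by AC50.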

The target in test [2] is Cytochrome P450 1A2 (Homo sapiens) (UniProt P05177). In words: p450-cyp1a2 (AID 410; calls by dose curve; note: potency is the fitted concentration of half-maximal effect;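 for activity change, negative = inhibition: -100% = full effect of reference inhibitor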). The gist of the method:
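Inhibition was calculated relative to 57 uM furafylline (full inhibition). The reaction used human CYP1A2 at 20nM with Luciferin-ME at its Km, 100uM, driven by an NADPH-regenerating system for 60 min at room temperature.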

A short description of test [3]: NFAT Signaling Pathway (AID 444; active = well fitted curve in either direction with a large enough effect, not every such curve was filed as active;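 note: carbachol stimulus at about its EC50 of 1 µM final; % is set by controls: 0 for no effect and ±100 for the full control effect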). Conditions: Jurkat NFAT-bla M1, carbachol, beta-lactamase ratio, 5 h. The gist of the method:
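Read-out: CCF4 FRET ratio (460 nm/530 nm) after 1 h RT dye loading, used for %activity and AC50 from titration series. Cells: Jurkat NFAT-β-lactamase/M1 line, treated with compound plus 1 uM carbachol for 5 h, 37 °C.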

Test [4] can be described thus: Stat Signaling Pathway (AID 446; active = well fitted curve in either direction with a large enough effect, not every such curve was filed as active;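 note: ME-180 cervical cancer cells given 40 pM IL-6 alongside compound; SIE-controlled beta-lactamase reporter measured as 460/530 nm FRET emission ratio; % is set by controls: 0 for no effect and ±100 for the full control effect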). Conditions: ME-180 SIE beta-lactamase reporter, IL-6 stimulated, 5 h. In short, it runs like this: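 ME-180 SIE-bla cells; overnight plating; cpd + IL-6 40 pM, 5 h, 37 C; LiveBLAzer 2.5 h RT; 460/530 nm emission ratio. Normalized to 300 pM IL-6 and 125 nM JAK inhibitor controls.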
The target of test [5] is Mitogen-activated protein kinase 10 (Mus musculus) (UniProt Q61831). Nature of the test: JNK3 AlphaScreen Assay (AID 530; active = well fitted curve in either direction with a large enough effect, not every such curve was filed as active;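 note: kinase came from lysate of stimulated human HepG2 cells; signal reports phosphorylation of biotinylated GST-cJun 1-79 at Ser73 with 10 µM ATP; % is set by controls: 0 for no effect and ±100 for the full control effect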). The gist of the method: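 Room-temperature AlphaScreen kinase assay; pre-activated HepG2 lysate as JNK3 source, biotin-GST-cJun(1-79) substrate, 10 uM ATP, compound 15 min preincubation.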
For orientation: In Alpha technology, singlet oxygen from a donor bead excites a nearby acceptor bead.

In test [6] the target is 3',5'-cyclic-AMP phosphodiesterase 4B (Homo sapiens) (UniProt Q07343). In words: qHTS Assay for Inhibitors of PDE-IV (AID 607; active = well fitted activation curve with a large enough effect in the main read-out, with a control signal flat, not every such curve was filed as active; note: % of control where 0% means no effect). The gist of the method:
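ACTOne HEK293 cells carry a modified cAMP-gated CNG channel and express endogenous PDE4; plated 1000 cells/well, compounds up to 22.9 uM final. Membrane-potential dye fluorescence (ex 535/em 590) was read; parental cells received 10 uM forskolin + 100 uM RO 20-1724.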
On the technique in general: In qHTS, concentration-response curves come from the screen itself.

Test [7] addresses Guanine nucleotide-binding protein G(i) subunit alpha-1 (Homo sapiens) (UniProt P63096). In words: qHTS Assay for Inhibitors of RGS12 GoLoco Motif Activity (Green Fluorophore) (AID 879).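 Note: 0% = labeled peptide with Gαi1 and full inhibition = labeled peptide alone without protein; negative values mean loss of peptide binding seen as reduced polarization.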 In short, it runs like this:
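Fluorescence polarization assay: 50 nM Gαi1 with 10 nM FITC-labeled RGS12 GoLoco peptide in 10 mM Tris pH 7.5, 150 mM NaCl, 0.1 mM GDP, 0.05% NP40, 10 min at room temperature with compound.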

Test [8] addresses Cytochrome P450 2C9 (Homo sapiens) (UniProt P11712). Nature of the test: qHTS Assay for Inhibitors and Substrates of Cytochrome P450 2C9 (AID 883). Note: nearly all actives have a fitted effect of over 60% in size. Note: potency is the fitted concentration of half-maximal effect. In short, it runs like this:
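Inhibition of CYP2C9 is scored as loss of luminescence, with 57uM sulphaphenazole defining 100% inhibition. Substrate Luciferin-H is used at 100uM, equal to its KM; enzyme at 10nM in 25mM KPO4, 60 min at 37C with NADPH regeneration.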

The target of test [9] is Cytochrome P450 2D6 (Homo sapiens) (UniProt P10635). In words: qHTS Assay for Inhibitors and Substrates of Cytochrome P450 2D6 (AID 891). Note: potency is the fitted concentration of half-maximal effect; nearly all actives have a fitted effect of over 60% in size. The gist of the method:
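Human CYP2D6 (5 nM) with 30 uM Luciferin-ME EGE (at Km) in 100 mM KPO4, compound preincubated 10 min, then NADPH regeneration system for 60 min at room temperature. Luciferin read by luminescence; normalized to 1.43 uM quinidine.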

Test [10] has as its target Cytochrome P450 2C19 (Homo sapiens) (UniProt P33261). Nature of the test: qHTS Assay for Inhibitors and Substrates of Cytochrome P450 2C19 (AID 899). Note: % is set by controls: 0 for no effect and ±100 for the full control effect; nearly all actives have a fitted effect of over 60% in size. In short, it runs like this:
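5nM enzyme + 10uM Luciferin-H EGE (=KM), 50mM KPO4; cpd pin-transferred, 10 min 37C; NADPH regen, 60 min 37C; stopped w/ luciferin detection reagent, 20 min; luminescence. Normalized to 57uM ketoconazole (AC100).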

A short description of test [11]: qHTS Assay for Identification of Small Molecule Agonists for Thrombopoietin (TPO) Signaling Pathway (AID 917). Note: % is set by controls: 0 for no effect and ±100 for the full control effect. The gist of the method:
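IL-3-dependent murine pro-B Ba/F3 cells, stably transfected with human TPO receptor and GpIIb-promoter luciferase, are incubated 24 hrs at 37 C with test compound and 26 pM TPO; luciferase signal is read after 10 min at room temperature.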

For test [12], the target named is Pyruvate kinase (Leishmania mexicana) (UniProt Q27686). Nature of the test: qHTS Validation Assay for Inhibitors of Leishmania Mexicana Pyruvate Kinase (AID 945).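 Note: 0% = DMSO only neutral control wells.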 The gist of the method:
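qHTS eight-point titrations against 0.2 nM LmPYK (E451W) in imidazole buffer pH 7.2 with 0.5 mM PEP, 0.1 mM ADP; 1 h, room temperature. Readout: PKLight luminescence, normalized to neutral DMSO wells.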

The target of test [13] is Pyruvate kinase PKM (Homo sapiens) (UniProt P14618). In words: qHTS Assay for Activators of Human Muscle Pyruvate Kinase (AID 954; active = well fitted curve in the direction sought with a large enough effect, not every such curve was filed as active;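 note: 0% = uninhibited enzyme and -100% = no enzyme or full thiadiazolimine inhibition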). The gist of the method: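 Luminescence from a luciferase ATP-detection/stop reagent reported PKM2 activity. Reactions contained 0.1 nM purified human enzyme, 0.5 mM PEP, 0.1 mM ADP and 7 mM MgCl2 at pH 7.2, run 1 h at RT.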
Test [14] deals with Alpha-galactosidase A (Homo sapiens) (UniProt P06280). Nature of the test: Counterscreen for Glucocerebrosidase Inhibitors: qHTS Assay for Human alpha-Galactosidase at pH 4.5 (AID 992). Note: 0% is about no effect. The gist of the method:
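Enzyme at 2 nM final was combined with compound (0.7 nM to 77 uM) and 80 uM 4-methylumbelliferyl alpha-D-galactopyranoside in 50 mM citric acid, 0.005% Tween-20, pH 4.5. After 20 min at room temperature, fluorescence was read (Ex 365/Em 440 nm); AC50 came from Hill fits.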
(In general: A counterscreen serves to expose hits that act by an unwanted route or on another target.)

Test [15] deals with alpha-glucosidase (Oryza sativa, rice) (UniProt Q653V4). Nature of the test: Counterscreen for Glucocerebrosidase Inhibitors: qHTS Assay for Rice alpha-Glucosidase at pH 5.0 (AID 997).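 Note: 0% = full activity with enzyme and -100% = basal without enzyme.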 In short, it runs like this: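 Rice alpha-glucosidase (4 nM final) with 400 uM 4-methylumbelliferyl-alpha-D-glucopyranoside in citrate buffer pH 5.0, 20 min at room temperature, stopped at pH 10; fluorescence 365/440 nm, compounds 0.7 nM–77 uM, AC50 from Hill fits.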

The target of test [16] is DNA dC->dU-editing enzyme APOBEC-3G (Homo sapiens) (UniProt Q9HC16). Nature of the test: qHTS for inhibitors of Vif-A3G interactions: Validation (AID 588379). Note: 0% is about no effect. In short, it runs like this: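 HeLa cells stably expressing Vif and A3G-eYFP, 700 cells/well, incubated overnight at 37 deg C, then exposed to compound overnight at 37 deg C. Inhibition of Vif-mediated degradation read as increased yellow fluorescence (Ex 488/Em 500-530) by laser-scanning cytometry.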

For test [17], the system named is Zika virus NS2B-NS3 protease. In words: Primary screen GU AMC qHTS for Zika virus inhibitors (AID 1347154).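 For activity change, negative = inhibition: 0% = no-inhibitor control and -100% = no-enzyme control.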 Note: nearly all actives have a fitted effect of over 70% in size. Note: potency is the fitted concentration of half-maximal effect. In short, it runs like this:
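Fluorogenic AMC-substrate cleavage by noncovalent NS2B-NS3 protease complex (25 nM, pH 8.0 Tris buffer with Tween 20) followed for 15 minutes at room temperature (~20% conversion). Percent inhibition from ex340/em450 signal change, fitted by 4-parameter Hill equation.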

Test [18] has as its target Glucocorticoid receptor (Homo sapiens) (UniProt P04150). In words: GR-GFP Redistribution (AID 450;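 active = compounds whose dose series gives a full or clear partial fitted curve of increased nuclear translocation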; note: potency is the fitted concentration of half-maximal effect). Conditions: U2OS GR-GFP nuclear translocation, laser cytometry, 2 h.
For test [19] the target is unchanged. In words: GR-EFC Redistribution (AID 451; calls by dose curve; note: potency is the fitted concentration of half-maximal effect). Conditions: CHO-K1 GR-EFC translocation, beta-gal luminescence, 2 h. In short, it runs like this:
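Translocation of GR-ED fusion to nuclear EA restores b-gal, read by luminescence after 1 h room-temperature detection. Engineered CHO-K1 biosensor cells, 1,000/well, exposed 2 h at 37 C to titrations up to 46 uM final.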

In test [20] the target is Cytochrome P450 3A4 (Homo sapiens) (UniProt P08684). Nature of the test: qHTS Assay for Activators of Cytochrome P450 3A4 (AID 885). Note: nearly all actives have a fitted effect of over 65% in size. The gist of the method: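 20nM CYP3A4 + 25uM Luciferin-PPXE (=KM), 200mM KPO4; cpd 10 min RT; NADPH regen, 60 min RT; stop w/ detection buffer, 20 min; luminescence. Normalized to 57 uM ketoconazole.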
For test [21] the target is unchanged. In words: qHTS Assay for Inhibitors and Substrates of Cytochrome P450 3A4 (AID 884). Note: potency is the fitted concentration of half-maximal effect; nearly all actives have a fitted effect of over 50% in size. The gist of the method: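 20 nM human CYP3A4 with 25 uM Luciferin-PPXE (at KM) in 200 mM KPO4, preincubated 10 min with compound; NADPH regeneration started a 60 min RT reaction. Luciferin detected by luminescence, normalized to 57 uM ketoconazole as full inhibition.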
Test [22] concerns the target Tyrosyl-DNA phosphodiesterase 1 (Homo sapiens) (UniProt Q9NUW8). In words: Confirmation Assay for Inhibitors of Tyrosyl-DNA Phosphodiesterase (TDP1) (AID 489007). Note: potency is the fitted concentration of half-maximal effect; nearly all actives have a fitted effect of over 40% in size. The note with it: recombinant human TDP1 enzymatic activity, dose-response. In short, it runs like this: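 Confirmation of primary-screen follow-ups in a qHTS format. Substrate cleavage by Tdp1 (1 nM) of a 3'-phosphotyrosine-FITC, 5'-biotin oligo (15 nM) was monitored as decreased AlphaScreen signal after a 5 min room-temperature reaction.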

Structures are written as SMILES. “And” between values parts separate entries of the source, which are not always exact repeats. Equal entries are not always repeated. Values without a mark were called inactive. Inconclusive results are not listed. The source made the active and inactive calls. Unless noted, calls come from the whole dose curve; as a rule, active = well fitted curve in the direction sought with a large enough effect; inconclusive = small, poorly fitted or top-dose-only effect, or another doubt; inactive = no such curve, though single readings can be large; an effect the other way counts as inactive or inconclusive.

Sequence of 3',5'-cyclic-AMP phosphodiesterase 4B (Homo sapiens) (Q07343 whole entry, looked up): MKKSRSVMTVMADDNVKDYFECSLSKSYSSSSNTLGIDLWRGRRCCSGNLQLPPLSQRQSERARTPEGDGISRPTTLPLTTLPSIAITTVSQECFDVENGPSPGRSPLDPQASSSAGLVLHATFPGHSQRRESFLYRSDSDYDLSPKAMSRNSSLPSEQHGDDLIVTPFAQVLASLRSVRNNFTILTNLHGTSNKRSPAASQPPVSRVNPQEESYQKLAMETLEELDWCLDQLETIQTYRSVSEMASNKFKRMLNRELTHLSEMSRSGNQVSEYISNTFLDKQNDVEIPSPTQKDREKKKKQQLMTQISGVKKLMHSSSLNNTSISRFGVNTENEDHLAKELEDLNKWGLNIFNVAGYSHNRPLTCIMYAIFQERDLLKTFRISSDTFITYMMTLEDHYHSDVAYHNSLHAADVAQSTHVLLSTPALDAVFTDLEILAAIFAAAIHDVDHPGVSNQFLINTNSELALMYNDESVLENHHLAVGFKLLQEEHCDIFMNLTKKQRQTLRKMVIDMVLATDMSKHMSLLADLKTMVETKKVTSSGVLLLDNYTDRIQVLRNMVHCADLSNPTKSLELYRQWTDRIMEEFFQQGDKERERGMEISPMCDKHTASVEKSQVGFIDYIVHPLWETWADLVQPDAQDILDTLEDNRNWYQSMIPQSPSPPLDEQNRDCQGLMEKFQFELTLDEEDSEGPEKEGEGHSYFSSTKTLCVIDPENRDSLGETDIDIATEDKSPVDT
Sequence of Cytochrome P450 1A2 (Homo sapiens) (P05177 whole entry, looked up): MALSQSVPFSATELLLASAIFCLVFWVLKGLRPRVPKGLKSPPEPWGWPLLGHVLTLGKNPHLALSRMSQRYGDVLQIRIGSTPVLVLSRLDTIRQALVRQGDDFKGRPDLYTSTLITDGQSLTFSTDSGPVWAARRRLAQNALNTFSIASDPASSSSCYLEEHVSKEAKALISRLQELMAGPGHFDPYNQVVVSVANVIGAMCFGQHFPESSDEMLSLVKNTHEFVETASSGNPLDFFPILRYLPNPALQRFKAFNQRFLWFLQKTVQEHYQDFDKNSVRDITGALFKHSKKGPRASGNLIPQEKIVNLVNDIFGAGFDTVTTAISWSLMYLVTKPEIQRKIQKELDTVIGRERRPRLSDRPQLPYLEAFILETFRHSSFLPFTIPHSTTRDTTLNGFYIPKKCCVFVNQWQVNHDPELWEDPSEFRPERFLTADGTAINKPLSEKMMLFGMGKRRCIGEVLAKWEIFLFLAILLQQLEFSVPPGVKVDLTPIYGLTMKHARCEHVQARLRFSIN
Sequence of Cytochrome P450 2D6 (Homo sapiens) (P10635 whole entry, looked up): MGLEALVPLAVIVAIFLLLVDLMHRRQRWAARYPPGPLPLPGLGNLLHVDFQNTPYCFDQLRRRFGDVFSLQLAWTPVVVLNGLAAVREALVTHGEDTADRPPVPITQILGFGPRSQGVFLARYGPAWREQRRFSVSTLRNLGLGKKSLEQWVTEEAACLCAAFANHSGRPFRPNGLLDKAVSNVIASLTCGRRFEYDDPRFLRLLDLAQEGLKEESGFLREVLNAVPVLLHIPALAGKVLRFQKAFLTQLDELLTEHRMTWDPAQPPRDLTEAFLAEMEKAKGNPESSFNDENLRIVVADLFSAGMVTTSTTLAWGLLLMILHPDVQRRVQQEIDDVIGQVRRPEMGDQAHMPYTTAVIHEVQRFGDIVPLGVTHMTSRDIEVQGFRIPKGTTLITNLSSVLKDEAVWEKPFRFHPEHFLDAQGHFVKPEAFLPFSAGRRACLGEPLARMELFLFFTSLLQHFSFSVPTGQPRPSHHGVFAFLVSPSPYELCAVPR
Sequence of DNA dC->dU-editing enzyme APOBEC-3G (Homo sapiens) (Q9HC16 whole entry, looked up): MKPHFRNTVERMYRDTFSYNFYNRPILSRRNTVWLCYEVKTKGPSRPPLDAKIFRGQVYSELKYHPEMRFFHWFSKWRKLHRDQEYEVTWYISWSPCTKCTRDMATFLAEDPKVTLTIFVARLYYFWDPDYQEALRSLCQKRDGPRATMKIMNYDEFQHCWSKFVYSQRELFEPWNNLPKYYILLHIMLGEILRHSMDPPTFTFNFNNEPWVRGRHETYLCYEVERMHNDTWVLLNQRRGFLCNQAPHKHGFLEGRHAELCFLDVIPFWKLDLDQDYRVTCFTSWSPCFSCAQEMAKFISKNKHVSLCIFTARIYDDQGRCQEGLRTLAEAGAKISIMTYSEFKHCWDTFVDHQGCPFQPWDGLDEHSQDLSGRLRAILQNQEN
Sequence of Glucocorticoid receptor (Homo sapiens) (P04150 whole entry, looked up): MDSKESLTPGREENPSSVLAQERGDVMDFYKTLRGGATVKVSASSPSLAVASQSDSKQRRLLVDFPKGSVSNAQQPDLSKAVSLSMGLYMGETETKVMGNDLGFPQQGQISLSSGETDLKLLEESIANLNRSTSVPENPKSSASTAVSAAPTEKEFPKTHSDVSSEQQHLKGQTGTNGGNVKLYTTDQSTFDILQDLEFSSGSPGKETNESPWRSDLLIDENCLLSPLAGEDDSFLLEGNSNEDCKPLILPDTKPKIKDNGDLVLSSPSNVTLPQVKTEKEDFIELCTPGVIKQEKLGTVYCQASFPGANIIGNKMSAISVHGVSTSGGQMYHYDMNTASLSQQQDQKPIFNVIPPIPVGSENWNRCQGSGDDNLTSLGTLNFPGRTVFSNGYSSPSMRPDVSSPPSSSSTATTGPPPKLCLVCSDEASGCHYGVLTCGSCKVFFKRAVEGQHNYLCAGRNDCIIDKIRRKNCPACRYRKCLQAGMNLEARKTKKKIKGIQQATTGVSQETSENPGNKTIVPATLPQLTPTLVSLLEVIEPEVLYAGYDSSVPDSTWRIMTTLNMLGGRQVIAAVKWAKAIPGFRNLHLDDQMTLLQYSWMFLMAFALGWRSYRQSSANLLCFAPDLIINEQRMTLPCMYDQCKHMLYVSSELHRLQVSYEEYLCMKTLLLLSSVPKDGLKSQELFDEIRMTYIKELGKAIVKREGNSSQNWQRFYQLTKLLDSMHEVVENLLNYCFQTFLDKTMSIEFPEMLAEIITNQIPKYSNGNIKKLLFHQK
Sequence of Cytochrome P450 3A4 (Homo sapiens) (P08684 whole entry, looked up): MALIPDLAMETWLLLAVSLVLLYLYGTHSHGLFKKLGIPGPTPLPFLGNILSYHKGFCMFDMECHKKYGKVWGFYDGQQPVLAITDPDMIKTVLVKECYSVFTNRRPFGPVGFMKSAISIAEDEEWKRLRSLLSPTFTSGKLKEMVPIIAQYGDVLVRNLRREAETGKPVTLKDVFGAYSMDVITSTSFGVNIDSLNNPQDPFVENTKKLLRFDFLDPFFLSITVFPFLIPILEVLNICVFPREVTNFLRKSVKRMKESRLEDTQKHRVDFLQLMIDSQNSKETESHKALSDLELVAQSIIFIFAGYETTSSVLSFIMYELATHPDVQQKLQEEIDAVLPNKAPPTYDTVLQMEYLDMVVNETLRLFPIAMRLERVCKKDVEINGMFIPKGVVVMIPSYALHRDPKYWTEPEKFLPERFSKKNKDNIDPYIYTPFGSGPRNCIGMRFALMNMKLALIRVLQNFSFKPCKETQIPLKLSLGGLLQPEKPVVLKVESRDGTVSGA
Sequence of Cytochrome P450 2C9 (Homo sapiens) (P11712 whole entry, looked up): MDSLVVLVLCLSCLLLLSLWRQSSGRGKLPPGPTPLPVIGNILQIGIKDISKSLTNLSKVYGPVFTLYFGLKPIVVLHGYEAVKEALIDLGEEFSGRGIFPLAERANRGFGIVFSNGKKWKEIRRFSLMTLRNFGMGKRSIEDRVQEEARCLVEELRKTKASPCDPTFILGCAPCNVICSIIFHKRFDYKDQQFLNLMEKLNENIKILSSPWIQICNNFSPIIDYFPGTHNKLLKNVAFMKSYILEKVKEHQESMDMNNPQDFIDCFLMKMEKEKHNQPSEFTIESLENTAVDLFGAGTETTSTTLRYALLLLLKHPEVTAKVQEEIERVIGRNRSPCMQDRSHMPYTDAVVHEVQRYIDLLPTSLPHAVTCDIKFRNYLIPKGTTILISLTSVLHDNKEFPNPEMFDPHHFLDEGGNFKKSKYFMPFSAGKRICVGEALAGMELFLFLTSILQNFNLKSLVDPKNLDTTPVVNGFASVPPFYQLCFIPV
Sequence of Cytochrome P450 2C19 (Homo sapiens) (P33261 whole entry, looked up): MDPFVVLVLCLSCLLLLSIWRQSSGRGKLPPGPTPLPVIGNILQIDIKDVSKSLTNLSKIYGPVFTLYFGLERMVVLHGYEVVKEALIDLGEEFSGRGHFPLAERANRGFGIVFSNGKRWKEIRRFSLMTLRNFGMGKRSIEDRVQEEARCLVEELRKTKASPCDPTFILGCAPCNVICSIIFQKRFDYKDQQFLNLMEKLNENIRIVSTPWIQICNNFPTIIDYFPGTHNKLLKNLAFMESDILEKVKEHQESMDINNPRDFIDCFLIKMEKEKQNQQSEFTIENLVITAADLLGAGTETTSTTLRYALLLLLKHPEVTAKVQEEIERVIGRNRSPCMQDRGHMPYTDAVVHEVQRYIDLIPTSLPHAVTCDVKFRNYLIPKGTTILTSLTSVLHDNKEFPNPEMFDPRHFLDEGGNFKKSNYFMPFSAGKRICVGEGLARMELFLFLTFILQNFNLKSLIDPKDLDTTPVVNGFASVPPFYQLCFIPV
Sequence of Guanine nucleotide-binding protein G(i) subunit alpha-1 (Homo sapiens) (P63096 whole entry, looked up): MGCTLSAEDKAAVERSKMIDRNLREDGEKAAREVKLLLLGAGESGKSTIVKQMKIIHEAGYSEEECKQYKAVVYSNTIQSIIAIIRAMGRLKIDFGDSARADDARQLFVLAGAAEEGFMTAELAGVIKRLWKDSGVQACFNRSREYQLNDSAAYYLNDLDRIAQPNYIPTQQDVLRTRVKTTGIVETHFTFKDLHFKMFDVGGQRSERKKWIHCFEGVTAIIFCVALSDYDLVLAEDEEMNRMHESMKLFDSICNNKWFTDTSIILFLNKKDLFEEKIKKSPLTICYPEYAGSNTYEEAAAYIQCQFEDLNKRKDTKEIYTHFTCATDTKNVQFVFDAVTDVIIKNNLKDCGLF

Consider `CNC(=O)Oc1ccc2c(c1)[C@@]1(C)CCN(C)[C@@H]1N2C`, for which the activity change, negative = inhibition is -5.3% in [1] (at 17.2 µM (top of the series)), 6.53% in test [1] (at 38 µM (top of the series)), -2.84% in [3] (at 17.2 µM (top of the series)) and -3.73% in test [3] (at 38 µM (top of the series)). In addition, the Potency result in test [2], in test [5], in test [6], in test [8], in test [10] and in test [11] was “inactive” in each case. For the same molecule, the Potency result in test [12], in [16] and in [17] was “inactive” each time. The figures for the activity, negative = inhibition in test [4] (at 17.2 µM (top of the series)) and in test [4] (at 38 µM (top of the series)) were 5.27% and -23.2%, respectively. Moreover, the call in [7], in test [13], in [14] and in test [15] was inactive. In addition, the Potency in [9] is 1.26 µM (active) and 79.4 nM (active) and 251 nM (active).
`CSc1cc2c(cc1C(F)(F)F)N(C(=O)Nc1cccnc1)CC2`: the Potency is 0.000794 µM (active) in [2], more than 46 µM in test [18], more than 46 µM in [19] and 0.0063 µM (active) in test [8]. Also, the Potency entry in [5], in [16] and in test [17] was “inactive” each time.
Consider `COc1cc(OC)c2cc(-c3ccncc3)cnc2c1`, for which the Potency in test [2] was 0.2 µM (active); in test [18], more than 46 µM; in test [19], more than 46 µM; in test [17] it was 21.2 µM (active). Moreover, the Potency entry in test [5], in test [6] and in test [20] was “inactive” throughout.
With `CCCCCCCCC(=O)NCc1cc(OC)c(O)cc1I`, the Potency was 12.6 µM (active) in test [2]; more than 46 µM in [18]; more than 46 µM in [19]; 3.16 µM (active) in test [21]; 7.94 µM (active) in test [9]. Also, the Potency result in test [5], in test [16] and in test [17] was “inactive” each time.
Consider `Cc1nc(N=Nc2cc(S(=O)(=O)O)ccc2S(=O)(=O)O)c(COP(=O)(O)O)c(C=O)c1O`, for which the Potency result in test [2], in test [5], in test [6], in [16] and in test [17] was “inactive” throughout. Moreover, the Potency in test [18] is more than 46 µM; in test [19], more than 46 µM; in [22], 1 µM (active).

The record behind these values is PubChem BioAssay (NCATS).
